This is an account of results in PubChem BioAssay (Tox21).

The nature of test [1]: A CellTox Green Cytotoxicity Assay to monitor cytotoxicity in HepG2 cells - 0 hour (AID 1224882). Also: nearly all actives have a fitted effect of over 35% in size. In a few lines:
(§1)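 First, HepG2 cells (600/well) mixed with reagent were plated; second, after 5 h at 37 C they received compounds via pintool; third, fluorescence was measured at 0 h through 40 h at 8 h intervals.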

Test [2] in a line: A CellTox Green Cytotoxicity Assay to monitor cytotoxicity in HepG2 cells - 32 hour (AID 1224883). Also: nearly all actives have a fitted effect of over 50% in size. Also: potency is read from the fitted curve at half-maximal effect. In a few lines:
as §1

The nature of test [3]: A CellTox Green Cytotoxicity Assay to monitor cytotoxicity in HEK293 cells - 8 hour (AID 1224884). Also: nearly all actives have a fitted effect of over 35% in size. The essentials: (§2)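 Dead-cell fluorescence measured kinetically: asymmetric cyanine dye, HEK293, 600 cells/well, 5 h settle, 23 nL cpd/DMSO, 37 C, reads 0–40 h every 8 h.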
Test [4] in a line: qHTS RealTime-Glo MT Cell Viability Assay in HepG2 cells - 16 hour (AID 1224885). Also: nearly all actives have a fitted effect of over 50% in size. Also: potency is read from the fitted curve at half-maximal effect. The essentials: (§3)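 HepG2 suspension premixed with RealTime-Glo reagents is plated at 600 cells per well and left 5 h at 37 C/5% CO2. Compounds in DMSO then go in, and bioluminescence reflecting viable cell number is recorded over 40 h.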
Test [5] in a line: qHTS RealTime-Glo MT Cell Viability Assay in HEK293 cells - 24 hour (AID 1224886). Also: nearly all actives have a fitted effect of over 50% in size. Also: potency is read from the fitted curve at half-maximal effect. As to activity change, negative = cytotoxicity: top concentration of the series differs between compounds. The essentials:
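Reads taken at 0, 8, 16, 24, 32 and 40 h from the same wells. HEK293 cells (600/well) carried RealTime-Glo reagents from seeding, with compound added after a 5 h settle at 37 C.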
Background: In qHTS, concentration-response curves come from the screen itself.

Test [6] in a line: qHTS RealTime-Glo MT Cell Viability Assay in HEK293 cells - 8 hour (AID 1224887). Also: nearly all actives have a fitted effect of over 50% in size. Also: potency is read from the fitted curve at half-maximal effect. As to activity change, negative = cytotoxicity: top concentration of the series differs between compounds. The essentials:
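600 HEK293 cells per well, dispensed already mixed with RealTime-Glo MT reagents. Compound dosing came 5 h later. The same wells were read for luminescence at 0, 8, 16, 24, 32 and 40 h of exposure at 37 C.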

A short description of test [7]: A CellTox Green Cytotoxicity Assay to monitor cytotoxicity in HEK293 cells - 16 hour (AID 1224888). Also: nearly all actives have a fitted effect of over 35% in size. In a few lines: as §2
Test [8] in a line: qHTS RealTime-Glo MT Cell Viability Assay in HepG2 cells - 0 hour (AID 1224889). Also: nearly all actives have a fitted effect of over 50% in size. In a few lines: as §3
Test [9] can be described thus: A CellTox Green Cytotoxicity Assay to monitor cytotoxicity in HepG2 cells - 8 hour (AID 1224890). Also: nearly all actives have a fitted effect of over 45% in size. The essentials:
as §1

Test [10] is described as follows: qHTS assay to identify small molecule antagonists of the estrogen receptor alpha (ER-alpha) signaling pathway using the BG1 cell line in the presence of 0.1 nM 17-beta-estradiol - cell viability counter screen (AID 1259241). Also: nearly all actives have a fitted effect of over 40% in size. Also: potency is read from the fitted curve at half-maximal effect. In a few lines:
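Cells were plated and left 24 hr, compounds in DMSO were pinned in, 17beta-estradiol was added to 0.1 nM final, and after 22 hr CellTiter-Fluor reagent was added for 30 min before fluorescence was read.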

The nature of test [11]: qHTS assay to identify small molecule antagonists of the androgen receptor (AR) signaling pathway using the MDA cell line in the presence of 0.5 nM R1881 - cell viability counter screen (AID 1259242). Also: nearly all actives have a fitted effect of over 45% in size. Also: potency is read from the fitted curve at half-maximal effect. The essentials:
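qHTS format. MDA-kb2 (MMTV-luc, AR/GR responsive) + cpd + 0.5 nM R1881 final, 16 hr 37C/0% CO2 → CellTiter-Fluor 30 min → fluorescence intensity.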

Test [12] has as its target Androgen receptor (Homo sapiens) (UniProt P10275). The test is described as follows: qHTS assay to identify small molecule antagonists of the androgen receptor (AR) signaling pathway using the MDA cell line in the presence of 0.5 nM R1881 (AID 1259243). Also: nearly all actives have a fitted effect of over 50% in size. Also: potency is read from the fitted curve at half-maximal effect. In a few lines: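 Antagonist mode quantitative HTS in MDA-kb2 MMTV-luciferase cells, agonist R1881 at 0.5 nM final, 16 hr exposure at 37C and 0% CO2, luminescent detection.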

In test [13] the target is Estrogen receptor (Homo sapiens) (UniProt P03372). Description: qHTS assay to identify small molecule antagonists of the estrogen receptor alpha (ER-alpha) signaling pathway using the BG1 cell line in the presence of 0.1 nM 17-beta-estradiol (AID 1259244). Also: nearly all actives have a fitted effect of over 50% in size. Also: potency is read from the fitted curve at half-maximal effect. In a few lines: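 Reporter is a stably transfected luciferase under four estrogen responsive elements in VM7Luc4E2 cells expressing native full-length ER-alpha; inhibition of 0.1 nM (final) 17beta-estradiol-driven signal over 22 h is read by luminescence.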

Test [14] in a line: qHTS assay to identify small molecule HDAC inhibitors - cell viability counter screen (AID 1259365). The essentials: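 Counter screen in wild-type HCT-116 cells: compounds dissolved in DMSO are pin-transferred onto overnight-plated cells and left 2hr at 37C. ATP-based CellTiter-Glo luminescence then measures viable cells.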
Test [15] can be described thus: qHTS assay to identify small molecule agonists of the sonic hedgehog signaling (Shh) pathway - cell viability counter screen (AID 1259366). Also: nearly all actives have a fitted effect of over 50% in size. Also: potency is read from the fitted curve at half-maximal effect. The essentials: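 Cells are plated at 2,000 per well and left 4hr at 37C, 5% CO2 before compound addition. After 23hr of treatment, CellTiter-Fluor reagent is added for 1hr at 37C and fluorescence is measured.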
Test [16] can be described thus: qHTS assay to identify small molecule antagonists of the sonic hedgehog signaling (Shh) pathway - cell viability counter screen (AID 1259367). Also: nearly all actives have a fitted effect of over 55% in size. Also: potency is read from the fitted curve at half-maximal effect. The essentials:
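Fluorescence read-out (CellTiter-Fluor, 1 hr at 37C) taken after 23 hr compound treatment of 3T3 Gli1-Luc cells stimulated with conditioned medium. Cells were seeded at 2,000 per well and pre-incubated 4 hr.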

Test [17] can be described thus: qHTS assay to identify small molecule agonists of the sonic hedgehog signaling (Shh) pathway (AID 1259368; calls by dose curve;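 also: NIH/3T3-derived 3T3Gli1-Luc cells carrying a stable Gli1-driven firefly luciferase reporter; series mostly up to about 92 µM; nearly all actives have a fitted effect of over 15% in size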). In a few lines:
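Quantitative high-throughput format using a Gli1-driven firefly luciferase reporter line derived from NIH/3T3 cells. After a 24 hr compound treatment at 37 C and 5% CO2, luminescence reported Gli1 response element activity.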

Test [18] is described as follows: qHTS assay to identify small molecule antagonists of the sonic hedgehog signaling (Shh) pathway (AID 1259369; calls by dose curve; also: nearly all actives have a fitted effect of over 45% in size; also: potency is read from the fitted curve at half-maximal effect). In a few lines:
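Stable Gli1-Luc reporter NIH/3T3 clone; quantitative HTS in stimulated mode with conditioned medium. Luminescence measured after 24hr compound treatment at 37 C.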

Test [19] in a line: qHTS assay to identify small molecule HDAC inhibitors (AID 1259364).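 Also: wild-type HCT-116 cells with endogenous class I/II HDAC activity; top concentration of the series differs between compounds; nearly all actives have a fitted effect of over 45% in size.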 In a few lines: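 Quantitative high-throughput format: overnight-seeded HCT-116 cells got compounds for 2 hr at 37C; HDAC-Glo I/II reagent added, 30 min RT, luminescence measured.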

“And” between values parts separate entries of the source, which are not always exact repeats. Equal entries are not always repeated. Records with an inconclusive call do not appear. Some compounds were tested as several samples or in several runs, with calls that do not always agree. The source made the active and inactive calls. Unless noted, calls follow the shape of the dose curve; as a rule, active = well fitted curve in the direction sought with a large enough effect in the repeat runs; inconclusive = weak or mixed curves; inactive = no such curve, though single readings can be large; an effect the other way counts as inactive or inconclusive.
% is scaled to controls: 0 for no effect and ±100 for the full control effect.

Sequence of Androgen receptor (Homo sapiens) (P10275 whole entry, looked up): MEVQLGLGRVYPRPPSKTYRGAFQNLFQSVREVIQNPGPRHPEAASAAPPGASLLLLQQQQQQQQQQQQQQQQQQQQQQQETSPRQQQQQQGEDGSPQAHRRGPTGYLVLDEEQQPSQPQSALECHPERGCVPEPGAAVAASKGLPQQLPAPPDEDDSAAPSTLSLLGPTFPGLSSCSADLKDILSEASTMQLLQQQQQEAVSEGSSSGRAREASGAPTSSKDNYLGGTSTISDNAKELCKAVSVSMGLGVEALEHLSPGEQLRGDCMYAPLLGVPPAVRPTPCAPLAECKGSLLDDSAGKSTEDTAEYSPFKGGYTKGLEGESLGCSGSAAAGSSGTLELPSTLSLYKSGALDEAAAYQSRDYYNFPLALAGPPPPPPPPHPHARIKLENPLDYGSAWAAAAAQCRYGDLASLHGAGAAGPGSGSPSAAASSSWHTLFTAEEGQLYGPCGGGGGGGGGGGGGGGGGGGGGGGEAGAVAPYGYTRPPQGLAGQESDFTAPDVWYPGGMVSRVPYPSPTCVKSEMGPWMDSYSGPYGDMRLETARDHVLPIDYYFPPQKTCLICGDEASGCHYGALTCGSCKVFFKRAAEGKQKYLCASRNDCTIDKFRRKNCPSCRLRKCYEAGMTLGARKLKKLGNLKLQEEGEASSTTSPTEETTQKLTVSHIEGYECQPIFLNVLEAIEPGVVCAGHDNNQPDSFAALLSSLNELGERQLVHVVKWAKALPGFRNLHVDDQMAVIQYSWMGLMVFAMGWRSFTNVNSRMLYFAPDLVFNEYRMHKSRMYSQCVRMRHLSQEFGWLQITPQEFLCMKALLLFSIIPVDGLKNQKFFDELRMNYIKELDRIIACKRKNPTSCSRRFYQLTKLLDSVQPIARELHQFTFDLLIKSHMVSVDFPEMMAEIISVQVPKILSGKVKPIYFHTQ
Sequence of Estrogen receptor (Homo sapiens) (P03372 whole entry, looked up): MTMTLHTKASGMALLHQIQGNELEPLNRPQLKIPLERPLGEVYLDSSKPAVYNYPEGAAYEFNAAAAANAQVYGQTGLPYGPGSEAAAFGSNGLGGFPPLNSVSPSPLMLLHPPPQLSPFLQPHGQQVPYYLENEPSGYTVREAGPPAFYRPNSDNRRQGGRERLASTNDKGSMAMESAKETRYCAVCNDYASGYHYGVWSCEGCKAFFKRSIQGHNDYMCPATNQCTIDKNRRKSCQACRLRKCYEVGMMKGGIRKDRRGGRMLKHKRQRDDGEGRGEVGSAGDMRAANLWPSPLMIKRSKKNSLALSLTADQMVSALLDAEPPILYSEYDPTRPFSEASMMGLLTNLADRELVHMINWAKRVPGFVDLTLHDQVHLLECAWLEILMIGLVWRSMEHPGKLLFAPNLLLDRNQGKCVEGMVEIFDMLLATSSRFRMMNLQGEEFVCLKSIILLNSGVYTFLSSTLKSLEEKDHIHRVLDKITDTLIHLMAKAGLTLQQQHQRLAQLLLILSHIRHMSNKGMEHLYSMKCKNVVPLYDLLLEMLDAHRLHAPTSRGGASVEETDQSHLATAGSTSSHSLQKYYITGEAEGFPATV

Take `CCc1cccc(CC)c1NC(=O)C(=O)O`: the Potency result in [1], in test [2], in [3], in test [4], in [5] and in [6] was “inactive” in each case. Further, the Potency entry in [7], in test [8], in [9], in test [10], in test [11] and in [12] was “inactive” in each case. For the same compound, the Potency entry in test [13], in test [14], in test [15], in [16], in test [17] and in test [18] was “inactive” in each case.
For `CC(=O)OC1CCCCC1`, the Potency result in test [1], in test [2], in test [3], in test [4], in [5] and in [6] was “inactive” each time. The Potency result in test [7], in test [8], in test [9], in [10], in [11] and in test [12] was “inactive” each time. Besides, the Potency entry in test [13], in test [19], in [15], in test [16], in [17] and in [18] was “inactive” throughout.
Turning to `CCCC(O)C(O)CO` (stereo not drawn), the Potency result in [1], in test [2], in test [3], in test [4], in test [5] and in [6] was “inactive” each time. The Potency entry in [7], in test [8], in test [9], in test [10], in test [11] and in [12] was “inactive” throughout. The Potency entry in test [19], in test [14], in test [15], in test [16], in test [17] and in [18] was “inactive” each time.
On to `CC1=C(/C=C/C(C)=C/C=C/C(C)=C/C(=O)Nc2ccc(O)cc2)C(C)(C)CCC1`, for which the Potency entry in [1], in [3], in test [7], in test [8], in test [9] and in [19] was “inactive” throughout. For the same compound, the Potency result in [14] and in test [17] was “inactive” in each case. Moreover, the Potency in test [2] was 50.2 µM (active) and 26.8 µM (active); in test [4], “inactive and 26.8 µM (active)”; in test [5], 893 nM (active) and 338 nM (active); in test [6] it was 710 nM (active) and 239 nM (active); in test [10], 55.9 µM (active) and 11.9 µM (active); in test [11], 23.7 µM (active). Besides, the Potency in test [12] was 55.9 µM (active) and 18.8 µM (active); in [13] it was 28 µM (active) and 13.3 µM (active); in test [15], 31.4 µM (active) and 21.1 µM (active); in test [16], 28 µM (active) and 21.1 µM (active); in test [18], 14 µM (active) and 11.9 µM (active).
As for `COc1ccccc1C=O`, the Potency result in test [1], in [2], in [3], in [4], in test [5] and in test [6] was “inactive” throughout. In addition, the Potency result in test [7], in test [8], in [9], in test [10], in test [11] and in [12] was “inactive” each time. The Potency result in test [13], in test [19], in test [15], in test [16], in test [17] and in test [18] was “inactive” in each case.
As to `c1ccc2c(c1)CCC2`, the Potency result in test [1], in test [2], in test [3], in [4], in test [5] and in test [6] was “inactive” in each case. Moreover, the Potency entry in test [7], in test [8], in [9], in [10], in test [11] and in test [12] was “inactive” throughout. For the same compound, the Potency entry in test [13], in [19], in test [14], in test [15], in test [16] and in test [17] was “inactive” throughout. Also, in test [18], the Potency entry was “inactive”.
Regarding `O=S(=O)(O)c1cc(S(=O)(=O)O)c2ccc3c(S(=O)(=O)O)cc(S(=O)(=O)O)c4ccc1c2c43`, the cytotoxicity in test [1] is -2.2% [at 15.8 µM] (inactive). Further, the cytotoxicity increase in test [2] was -9.89% [at 15.8 µM] (inactive); in test [3], -7.26% [at 15.8 µM] (inactive); in test [9], 7.21% [at 15.8 µM] (inactive). Moreover, in test [4], the activity change, negative = cytotoxic is 2.01% [at 15.8 µM] (inactive). Besides, the activity change, negative = cytotoxicity is 1.56% [at 15.8 µM] (inactive) in test [5], -2.93% [at 15.8 µM] (inactive) in test [6], 4.18% [at 15.8 µM] (inactive) in test [8] and -2.07% [at 19 µM] (inactive) in test [10]. Further, the activity change in test [7] is -3.56% [at 15.8 µM, stronger effect = higher value] (inactive); in [17], -2.01% [at 18.9 µM, stronger effect = higher value] (inactive). In addition, the viability change, negative = cytotoxic in test [11] was -1.34% [at 19 µM] (inactive); in test [15], 1.66% [at 19 µM] (inactive); in test [16], 0.116% [at 19 µM] (inactive). The activity, negative = inhibition in [12] was 1.23% [at 19 µM] (inactive). In addition, the results for the activity change, negative = inhibition in test [13], in [19] and in test [18] were 0.118% [at 19 µM] (inactive), 4.2% [at 19 µM] (inactive) and 2.19% [at 19 µM] (inactive), respectively.
Regarding `CCc1c(Br)c(Br)c(Br)c(Br)c1Br`, the Potency entry in test [1], in test [2], in [3], in test [4], in test [5] and in test [6] was “inactive” throughout. In addition, the Potency entry in test [7], in test [8], in [9], in [10], in test [11] and in [12] was “inactive” each time. Also, the Potency result in [13], in test [19], in [14], in test [15], in test [16] and in test [17] was “inactive” throughout. Further, in test [18], the Potency entry is “inactive”.
With `CCOCOCC`, the Potency entry in test [1], in [2], in [3], in [4], in test [5] and in test [6] was “inactive” in each case. Also, the Potency entry in test [7], in test [8], in test [9], in test [10], in test [11] and in test [12] was “inactive” throughout. The Potency entry in test [13], in test [19], in [14], in [15], in [16] and in test [17] was “inactive” in each case.
As to `CCOC(OCC)C(=O)c1ccccc1`, the Potency result in [1], in test [2], in test [3], in test [4], in test [5] and in test [6] was “inactive” each time. The Potency entry in test [7], in [8], in [9], in test [10], in [11] and in [12] was “inactive” each time. The Potency result in test [13], in test [19], in test [14], in test [16], in [17] and in test [18] was “inactive” each time.
